# How the values were obtained:
# [1] = biological target: Serine/threonine-protein kinase 26 (Homo sapiens) (UniProt Q9P289); details: at 1 µM;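 further: mean inhibition of MST4 kinase activity, reported from the GSK PKIS inhibitor-set screening panel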
# [2] = biological target: Serine/threonine-protein kinase PAK 1 (Homo sapiens) (UniProt Q13153); details: at 0.1 µM
# [3] = biological target: Serine/threonine-protein kinase PAK 1 (Homo sapiens) (UniProt Q13153); details: at 1 µM
# [4] = biological target: Serine/threonine-protein kinase PAK 2 (Homo sapiens) (UniProt Q13177); details: at 0.1 µM
# Chain of Serine/threonine-protein kinase PAK 2 (Homo sapiens) (Q13177 whole entry): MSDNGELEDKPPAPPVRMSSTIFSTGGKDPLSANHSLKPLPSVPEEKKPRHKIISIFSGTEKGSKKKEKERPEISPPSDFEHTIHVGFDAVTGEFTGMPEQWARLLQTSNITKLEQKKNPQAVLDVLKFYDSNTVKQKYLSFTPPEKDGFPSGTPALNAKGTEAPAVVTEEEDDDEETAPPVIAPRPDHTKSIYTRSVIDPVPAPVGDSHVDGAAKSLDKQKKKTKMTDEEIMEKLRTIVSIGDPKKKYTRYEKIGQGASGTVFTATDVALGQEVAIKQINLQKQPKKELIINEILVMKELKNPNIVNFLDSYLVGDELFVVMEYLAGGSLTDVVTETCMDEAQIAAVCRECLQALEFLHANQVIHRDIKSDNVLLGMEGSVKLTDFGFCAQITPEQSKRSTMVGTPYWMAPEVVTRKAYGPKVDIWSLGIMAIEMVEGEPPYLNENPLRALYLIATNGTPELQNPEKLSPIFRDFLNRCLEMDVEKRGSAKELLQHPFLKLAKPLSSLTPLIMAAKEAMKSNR
# [5] = biological target: Serine/threonine-protein kinase PAK 2 (Homo sapiens) (UniProt Q13177); details: at 1 µM
# [6] = biological target: Serine/threonine-protein kinase PAK 3 (Homo sapiens) (UniProt O75914); details: at 0.1 µM
# Chain of Serine/threonine-protein kinase PAK 3 (Homo sapiens) (O75914 whole entry, looked up): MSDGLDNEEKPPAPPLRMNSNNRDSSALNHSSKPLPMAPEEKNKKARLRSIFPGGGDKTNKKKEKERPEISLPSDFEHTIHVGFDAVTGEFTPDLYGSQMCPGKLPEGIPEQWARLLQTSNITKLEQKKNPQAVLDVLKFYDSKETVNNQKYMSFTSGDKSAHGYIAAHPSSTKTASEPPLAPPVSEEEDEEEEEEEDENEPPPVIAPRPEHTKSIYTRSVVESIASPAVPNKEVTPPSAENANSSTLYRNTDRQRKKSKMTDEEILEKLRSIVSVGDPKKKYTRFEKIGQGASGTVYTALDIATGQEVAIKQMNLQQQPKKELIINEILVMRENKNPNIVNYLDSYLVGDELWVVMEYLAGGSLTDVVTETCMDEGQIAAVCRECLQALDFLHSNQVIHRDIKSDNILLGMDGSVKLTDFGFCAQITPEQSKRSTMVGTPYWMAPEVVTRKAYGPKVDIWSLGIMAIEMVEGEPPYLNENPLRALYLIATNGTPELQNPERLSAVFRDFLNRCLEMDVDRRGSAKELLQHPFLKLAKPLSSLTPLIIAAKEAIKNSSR
# [7] = biological target: Serine/threonine-protein kinase PAK 3 (Homo sapiens) (UniProt O75914); details: at 1 µM
# [8] = biological target: Serine/threonine-protein kinase PAK 5 (Homo sapiens) (UniProt Q9P286); details: at 0.1 µM
# Chain of Serine/threonine-protein kinase PAK 5 (Homo sapiens) (Q9P286 whole entry, looked up): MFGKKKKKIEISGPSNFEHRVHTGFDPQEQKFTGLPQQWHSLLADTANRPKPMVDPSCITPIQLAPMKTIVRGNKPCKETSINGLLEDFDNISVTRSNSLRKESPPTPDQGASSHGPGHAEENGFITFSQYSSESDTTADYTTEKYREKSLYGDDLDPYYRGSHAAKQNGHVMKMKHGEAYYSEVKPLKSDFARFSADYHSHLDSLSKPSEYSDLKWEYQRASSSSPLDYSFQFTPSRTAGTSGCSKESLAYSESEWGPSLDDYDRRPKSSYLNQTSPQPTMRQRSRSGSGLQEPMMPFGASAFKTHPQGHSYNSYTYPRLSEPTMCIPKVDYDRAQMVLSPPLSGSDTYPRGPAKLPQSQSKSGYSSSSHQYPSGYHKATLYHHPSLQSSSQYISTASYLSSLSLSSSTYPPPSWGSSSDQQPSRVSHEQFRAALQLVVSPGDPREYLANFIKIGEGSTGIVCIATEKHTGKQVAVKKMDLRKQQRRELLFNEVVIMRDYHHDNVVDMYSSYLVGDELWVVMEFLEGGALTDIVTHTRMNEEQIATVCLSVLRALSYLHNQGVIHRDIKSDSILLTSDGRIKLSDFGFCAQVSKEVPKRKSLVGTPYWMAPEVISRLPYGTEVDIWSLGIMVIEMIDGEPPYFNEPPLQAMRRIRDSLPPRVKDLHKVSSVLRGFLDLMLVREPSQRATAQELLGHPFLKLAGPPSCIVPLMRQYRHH
# [9] = biological target: Serine/threonine-protein kinase PAK 5 (Homo sapiens) (UniProt Q9P286); details: at 1 µM
# [10] = biological target: Serine/threonine-protein kinase PAK 6 (Homo sapiens) (UniProt Q9NQU5); details: at 0.1 µM;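 further: mean PAK6 inhibition reported from the GSK PKIS screen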
# Chain of Serine/threonine-protein kinase PAK 6 (Homo sapiens) (Q9NQU5 whole entry, looked up): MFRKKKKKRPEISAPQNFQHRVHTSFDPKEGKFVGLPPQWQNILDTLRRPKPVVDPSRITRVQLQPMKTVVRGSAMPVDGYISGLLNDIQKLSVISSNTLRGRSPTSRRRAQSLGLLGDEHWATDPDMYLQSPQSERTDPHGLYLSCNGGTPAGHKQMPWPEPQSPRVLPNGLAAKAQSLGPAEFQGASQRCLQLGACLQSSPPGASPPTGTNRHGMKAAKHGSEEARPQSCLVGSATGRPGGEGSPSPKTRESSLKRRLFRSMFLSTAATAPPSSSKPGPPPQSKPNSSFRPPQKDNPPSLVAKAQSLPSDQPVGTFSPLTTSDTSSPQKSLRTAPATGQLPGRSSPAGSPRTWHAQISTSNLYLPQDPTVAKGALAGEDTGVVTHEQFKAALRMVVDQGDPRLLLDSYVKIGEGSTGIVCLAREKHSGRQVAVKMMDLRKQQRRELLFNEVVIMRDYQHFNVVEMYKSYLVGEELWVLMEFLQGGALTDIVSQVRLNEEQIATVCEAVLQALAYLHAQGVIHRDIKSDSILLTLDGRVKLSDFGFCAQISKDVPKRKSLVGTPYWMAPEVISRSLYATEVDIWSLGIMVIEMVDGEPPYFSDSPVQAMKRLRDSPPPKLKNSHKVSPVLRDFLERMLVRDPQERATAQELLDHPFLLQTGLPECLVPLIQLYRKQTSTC
# Chain of Serine/threonine-protein kinase 26 (Homo sapiens) (Q9P289 2-416 limits assumed): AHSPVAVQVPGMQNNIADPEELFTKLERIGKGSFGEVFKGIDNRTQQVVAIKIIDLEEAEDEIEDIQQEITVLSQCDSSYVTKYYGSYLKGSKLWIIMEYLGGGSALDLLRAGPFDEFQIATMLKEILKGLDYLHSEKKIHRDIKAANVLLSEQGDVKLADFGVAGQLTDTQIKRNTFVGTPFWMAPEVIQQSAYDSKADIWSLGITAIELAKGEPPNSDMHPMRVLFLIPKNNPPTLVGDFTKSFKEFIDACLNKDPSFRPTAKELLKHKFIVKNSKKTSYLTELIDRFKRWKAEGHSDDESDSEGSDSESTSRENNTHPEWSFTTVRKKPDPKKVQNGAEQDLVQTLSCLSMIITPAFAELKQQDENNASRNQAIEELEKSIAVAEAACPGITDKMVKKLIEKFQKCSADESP
# Chain of Serine/threonine-protein kinase PAK 1 (Homo sapiens) (Q13153 whole entry): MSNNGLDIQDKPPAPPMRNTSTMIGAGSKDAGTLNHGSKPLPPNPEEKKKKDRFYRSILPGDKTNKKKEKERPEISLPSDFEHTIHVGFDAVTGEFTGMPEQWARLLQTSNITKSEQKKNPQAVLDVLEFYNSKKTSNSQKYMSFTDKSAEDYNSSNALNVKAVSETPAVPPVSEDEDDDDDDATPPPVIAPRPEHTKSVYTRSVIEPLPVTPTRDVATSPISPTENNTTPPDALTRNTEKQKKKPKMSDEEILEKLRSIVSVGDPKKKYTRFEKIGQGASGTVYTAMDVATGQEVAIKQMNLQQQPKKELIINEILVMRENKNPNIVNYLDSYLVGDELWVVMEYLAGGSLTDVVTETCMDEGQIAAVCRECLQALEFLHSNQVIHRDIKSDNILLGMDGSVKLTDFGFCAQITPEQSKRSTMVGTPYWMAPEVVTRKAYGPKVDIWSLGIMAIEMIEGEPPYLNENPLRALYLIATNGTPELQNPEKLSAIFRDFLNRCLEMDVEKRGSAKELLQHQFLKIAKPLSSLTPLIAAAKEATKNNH
Structure (SMILES),inhibition [1],inhibition [2],inhibition [3],inhibition [4],inhibition [5],inhibition [6],inhibition [7],inhibition [8],inhibition [9],inhibition [10]
O=C(Nc1n[nH]c2nc(-c3ccco3)c(Br)cc12)C1CC1,-2.34%,4.84%,6.66%,2.69%,3.61%,3.75%,3.54%,-1.27%,-1.99%,0.11%
[O-][S+]1CCN(Cc2ccc(-c3ccc4ncnc(Nc5ccc(OCc6ccccc6)c(F)c5)c4c3)o2)CC1,5.46%,1.29%,5.06%,0.28%,-0.13%,1.32%,1.96%,-1.94%,-2.2%,2.21%
CS(=O)(=O)Nc1ccc(N/C=C2\C(=O)Nc3ccccc32)cc1,-0.36%,-4.5%,-3.06%,-1.89%,-3.37%,-3.72%,-2.59%,-2.35%,0.84%,-9.71%
CCn1c(-c2nonc2N)nc2c(C#CC(C)(C)O)nc(CN3CCCC3)cc21,7.65%,0.14%,2.33%,-2.93%,-0.92%,-0.82%,0.31%,-4.5%,-1.51%,10.8%
COc1ccccc1Nc1ncc(-c2ccccc2)o1,0.41%,10.5%,12.7%,1.73%,1.5%,6.21%,6.38%,-2.83%,-2.65%,–
O=C1Nc2ccc(C(=O)c3ccco3)cc2C1=Cc1cc(Cl)c(O)c(Cl)c1,21.4%,1.1%,3.96%,1.29%,0.81%,2.57%,3.42%,0.93%,5.07%,1.03%
Cc1cc(O)cc(C)c1/C=C/c1cncc(-c2nn[nH]n2)c1,0.45%,6.83%,7.1%,2.28%,2.67%,4.55%,5.43%,1.47%,-1.45%,7.17%
CS(=O)(=O)CCN(CC#N)Cc1ccc(-c2ccc3ncnc(Nc4ccc(OCc5cccc(F)c5)c(Cl)c4)c3c2)o1,0.46%,1.88%,4.88%,0.62%,0.16%,2.04%,4.29%,0.28%,-0.85%,-6.8%
CCn1c(-c2nonc2N)nc2ccncc21,0.2%,6.53%,2.38%,-0.38%,1.82%,0.96%,1.02%,-6.36%,-8.04%,-9.63%
Cc1nnc(-c2ccc(C)c(-c3ccc(C(=O)Nc4cccc(C#N)c4)cc3)c2)o1,-0.56%,5.8%,1.41%,0.71%,0.48%,2.48%,2.15%,0.22%,-1.12%,-9.89%
COc1cc(C)c(NC(=O)CN(C)C)cc1Nc1nc(Nc2cccc(F)c2C(N)=O)c2cc[nH]c2n1,-2.75%,2.74%,3.36%,1.54%,1.5%,1.84%,2.37%,-4.59%,-5.11%,5.11%
COc1cc2c(cc1Nc1nc(N3CCc4ccccc43)c3cc[nH]c3n1)N(C(=O)CN(C)C)CC2,4.16%,3.44%,4.36%,0.89%,1.19%,1.31%,2.24%,0.19%,-1.41%,-3.46%
COc1cc2ncn(-c3cc(O[C@@H](C)c4ccccc4Cl)c(C(N)=O)s3)c2cc1OC,-7.1%,7.98%,9.51%,1.89%,2.93%,5.16%,5.27%,2.62%,4.73%,-0.86%
Nc1ncnc2occ(-c3ccc(NC(=O)Nc4cccc(C(F)(F)F)c4)cc3)c12,-4.13%,6.38%,5.2%,1.77%,1.5%,6.37%,5.54%,2.15%,3.35%,-0.62%
NC(=O)c1ccc(-c2nc(-c3ccccn3)c(-c3ccc4c(c3)OCO4)[nH]2)cc1,2.93%,4.04%,5.77%,0.67%,1.08%,2.68%,2.97%,-3.79%,-0.72%,-8.04%
COc1cccc(-n2ncc3c(N/N=C/c4cccc(F)c4)ncnc32)c1,2.84%,6.15%,6.44%,0.05%,0.67%,1.51%,2.17%,-1.62%,-8.07%,12.7%
CCN1CCC(CC(=O)Nc2n[nH]c3nc(-c4cccs4)c(Br)cc23)CC1,12%,-4.19%,-3.71%,-2.22%,-2.2%,-1.67%,-3.03%,0.15%,16.4%,–
NC(=O)c1cccc(Nc2nccc(Nc3cccc4[nH]ncc34)n2)c1,2.8%,-5.7%,-0.69%,-3.16%,-0.55%,-3.68%,-3.07%,-1.09%,13.4%,3.11%
Cc1cccc(-c2n[nH]cc2-c2ccc3ncccc3n2)n1,2.02%,-2.12%,3.22%,-2.02%,-0.91%,0.55%,1.22%,-7.66%,-3.76%,-5.68%
CN1CCC(C(=O)Nc2n[nH]c3nnc(-c4ccccc4)cc23)CC1,1.63%,10.6%,7.32%,1.19%,2.25%,5.86%,6.46%,3.31%,6.52%,–

Structure (SMILES),inhibition [1],inhibition [2],inhibition [3],inhibition [4],inhibition [5],inhibition [6],inhibition [7],inhibition [8],inhibition [9],inhibition [10]
COc1cc(C=NNc2ncnc3c2cnn3-c2ccccc2)ccc1O,13.3%,4.14%,5.41%,2.39%,1.53%,2.39%,2.83%,-3.08%,0.18%,5.73%
Cn1cc(C=C2C(=O)Nc3cccnc32)c2ccccc21,1.1%,5.04%,6%,0.8%,0.31%,2.68%,3%,-6.57%,-5.19%,-3.53%
CC(C)=Cc1cccc2c1/C(=N/Nc1ccc(S(N)(=O)=O)cc1)C(=O)N2,35.5%,-2.27%,1.28%,0.39%,1.15%,0.22%,1.61%,8.32%,3.26%,7.25%
Fc1cccc(COc2ccc(Nc3ncnc4sc(-c5cccs5)cc34)cc2Cl)c1,-0.58%,1.63%,1.64%,-0.69%,-1.1%,-0.01%,2.7%,-2.5%,-7.05%,-3.68%
O=C1NC(=O)C(N2CCc3ccccc32)=C1c1ccc(Cl)cc1,-1.05%,8.65%,7.01%,2.34%,1.81%,5.1%,5.8%,0.62%,-2.87%,2.3%
COC(=O)Nc1nc2cc(Oc3cccc(NC(=O)Nc4cc(C(F)(F)F)ccc4F)c3)ccc2[nH]1,1.92%,3.97%,-1.03%,-1.19%,0.23%,-1.11%,-1.11%,0.91%,-5.17%,6.44%
CC(=O)Nc1cccc(C#Cc2cncnc2Nc2ccc(OCc3cccc(F)c3)c(Cl)c2)n1,2.51%,1.24%,0.67%,-0.89%,-0.09%,-0.61%,-0.35%,4.91%,9.12%,10.8%
CS(=O)(=O)CCNCc1ccc(-c2ccc3ncnc(Nc4ccc(OCc5ccccc5)c(Cl)c4)c3c2)o1,0.42%,-1.29%,7.48%,0.77%,-0.12%,-0.48%,-0.08%,-6.06%,-8.65%,–
CCCN1CCC=C(c2ccc(Nc3nc(Nc4ccccc4C(N)=O)c4cc[nH]c4n3)c(C)c2)C1,-1.15%,8.77%,12.7%,2.2%,3.03%,5%,6.44%,6.43%,14.2%,–
O=C1NC(=O)C(c2ccc(Cl)cc2)=C1Nc1ccc(Cl)c(C(=O)O)c1,-0.4%,-2.53%,2.15%,-1.89%,-1.88%,-3.46%,-2.5%,0.14%,0.32%,13.1%
CCn1c(-c2nonc2N)nc2cncc(C(=O)N3CCNCC3)c21,1.91%,9.41%,15.3%,3.6%,4.45%,7.27%,9.28%,6.95%,8.13%,-5.05%
CN(C)c1cc2c(Nc3ccc4nc(Cc5ccccc5)[nH]c4c3)ncnc2cn1,-0.63%,8.36%,8.45%,2.07%,1.52%,6.44%,7.25%,9.58%,-7.55%,7.15%
CNC(=O)c1cncc(/C=C/c2c(Cl)cccc2Cl)c1,-0.15%,4.17%,11%,1.59%,0.88%,4.45%,5.48%,5.92%,6.55%,–
COc1ccc(-c2coc3ncnc(N)c23)cc1,1.26%,8.03%,7.01%,1.73%,1.44%,4.88%,4.26%,–,-5.35%,-2.56%
Nc1nc(-c2ccccn2)c(-c2ccc3ncccc3n2)s1,-0.98%,3.7%,4.24%,1.82%,1.66%,3.03%,3.63%,5.99%,4.49%,-7.45%
CC1=C(C(=O)Nc2ccc3[nH]ncc3c2)C(c2ccc3ccccc3c2)CC(=O)N1 (configuration not stated),-3.47%,0.76%,4.95%,-0.2%,2.46%,2.14%,0.85%,-1.65%,3.39%,-2.35%
Cc1ccc(C(=O)NC2CCCCC2)cc1-c1ccc(C(=O)NCC2CC2)cc1,-1.45%,6.65%,4.6%,2.09%,1.97%,4.22%,4.44%,4.34%,13.6%,-2.81%
COc1ccc2cc(-c3c(-c4ccncc4)nc(-c4ccc([S+](C)[O-])cc4)n3C)ccc2c1 (configuration not stated),-1.05%,4.83%,2.57%,1.33%,1.31%,3.03%,3.28%,-4.32%,-3.64%,-2.25%
CS(=O)(=O)CCNCc1nc(-c2ccc3ncnc(Nc4ccc(F)c(Cl)c4)c3c2)cs1,0.43%,2.77%,4.21%,1.56%,1.25%,2%,3.08%,2.01%,8.16%,5.79%
Cc1nn(C)c2cc(N(C)c3ccnc(Nc4cccc(S(N)(=O)=O)c4)n3)ccc12,2.03%,5.87%,4.55%,0.68%,1.06%,-1.47%,2.95%,–,5.34%,-4.18%
